Assay outcomes deposited in PubChem by Sanford-Burnham Center for Chemical Genomics.
Hits are enriched below; roughly 28% of the tested compounds scored in any of these assays.
CYP2C9 inhib: blocks human cytochrome P450 2C9; P11712; CYP2C9 Supersomes, luciferin-H conversion, luminescence; AID 777; inhibition, % at 5 µM; 96,000 tested, 20% active;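 active means blocking of liver enzyme CYP2C9 beyond about 50% at 5 µM, limit read from the data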
CYP2C19 act: increases human CYP2C19 enzyme activity | P33261 | recombinant CYP2C19, luciferin-H EGE luminescence; hits give high values; 0 = fully inhibited enzyme, 1 = untreated enzyme | activation factor at 5 µM | 96,000 tested, under 10 active | AID 1025;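 active means activation factor of at least 2 at 5 µM in the primary screen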;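 further: 0 = wells with 2.5 mM tranylcypromine and 1 = vehicle-only wells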
CYP2C9 activ: CYP2C9 (human) activation; activation factor at 5 µM; 96,000 tested, 1.4% active; recombinant CYP2C9, luciferin-H conversion, luminescence; hits give high values; factor 1 = untreated enzyme, 0 = blocked; P11712;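 active means activation factor of 2 or more for CYP2C9 at a 5 µM dose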;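 further: 0 = sulfaphenazole-blocked wells and 1 = vehicle-only wells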
PTK2B oligo ant: blocks oligomerization of human Pyk2 in cells | Q14289 | Q293 cells, Pyk2 FERM NanoBiT luminescence; hits give low values | z-score (the deposit names both 25 µM and 10 µM) | 99,000 tested, 0.83% active | AID 1347419;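 active means Z-score of -3 or lower, scaled per plate to the spread of control and sample wells; inactive means z-score above -3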;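 further: negative z-score means lost luminescence so less FERM oligomerization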
Target sequence (Q14289 whole entry, looked up): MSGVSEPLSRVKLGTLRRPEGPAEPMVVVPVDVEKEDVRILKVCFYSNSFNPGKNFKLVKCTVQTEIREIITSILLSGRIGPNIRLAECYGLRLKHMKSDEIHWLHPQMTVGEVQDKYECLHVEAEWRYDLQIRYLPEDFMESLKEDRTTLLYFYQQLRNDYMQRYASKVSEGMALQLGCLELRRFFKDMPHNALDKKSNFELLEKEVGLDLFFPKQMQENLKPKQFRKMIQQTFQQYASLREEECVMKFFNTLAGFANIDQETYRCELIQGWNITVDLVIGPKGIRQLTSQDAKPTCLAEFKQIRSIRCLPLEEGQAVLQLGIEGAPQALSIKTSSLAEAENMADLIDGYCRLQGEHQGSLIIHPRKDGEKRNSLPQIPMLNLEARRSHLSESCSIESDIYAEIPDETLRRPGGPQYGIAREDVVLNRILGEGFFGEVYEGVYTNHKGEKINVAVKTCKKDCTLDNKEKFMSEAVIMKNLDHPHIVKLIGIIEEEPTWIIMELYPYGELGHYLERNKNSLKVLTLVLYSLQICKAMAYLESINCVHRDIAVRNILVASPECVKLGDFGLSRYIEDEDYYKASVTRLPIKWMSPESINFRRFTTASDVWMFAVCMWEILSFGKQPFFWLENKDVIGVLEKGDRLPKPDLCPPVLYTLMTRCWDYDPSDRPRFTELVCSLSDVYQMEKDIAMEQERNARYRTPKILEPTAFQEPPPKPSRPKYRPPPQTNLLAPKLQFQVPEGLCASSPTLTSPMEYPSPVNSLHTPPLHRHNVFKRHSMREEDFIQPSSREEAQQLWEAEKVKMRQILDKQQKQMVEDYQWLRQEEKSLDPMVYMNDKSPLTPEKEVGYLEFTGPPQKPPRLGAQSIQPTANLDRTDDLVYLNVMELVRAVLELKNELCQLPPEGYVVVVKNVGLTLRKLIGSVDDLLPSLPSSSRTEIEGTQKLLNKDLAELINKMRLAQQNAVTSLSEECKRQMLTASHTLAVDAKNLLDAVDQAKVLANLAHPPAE
CYP2C19 inhib: blocks human cytochrome P450 2C19; P33261; CYP2C19 Supersomes, luciferin-H EGE luminescence, 30 min; inhibition, % at 5 µM; 96,000 tested, 21% active; AID 778;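 active means CYP2C19 inhibition above a set limit at 5 µM in the primary screen, cut at about 50% in these data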;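 further: plate controls were negative control wells for no effect and 2.5 mM tranylcypromine positive control for full effect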
An asterisk follows results filed as active; · = no result given.

SMILES	CYP2C9 inhib	CYP2C19 act	CYP2C9 activ	PTK2B oligo ant	CYP2C19 inhib
O=C(CN1CCC(c2nc3ccccc3s2)CC1)NCc1cccs1	-4	0.9	1	0.13	7
CC1CCCCC1NC(=O)c1ccc(CNc2c(N3CCCC3)c(=O)c2=O)cc1 (stereo not drawn)	5	1.1	1	·	-7
Cc1occc1-c1nnc(SCC(=O)c2c[nH]c3ccccc23)n1C	54*	0	0.5	0.03	98*
CS(=O)(=O)N1N=C(c2ccccc2)CC1c1cccs1 (stereo not drawn)	24	0.5	0.8	0.47	55*
CCCCNC(=O)C1=C(N)C(C(=O)Nc2ccc(C)c(S(=O)(=O)N3CCCCC3)c2)SC1=Nc1ccc(C)cc1C (stereo not drawn)	79*	0.9	0.2	0.78	13
Cc1oc(-c2ccc(Cl)cc2)nc1CN1CCCC(C(=O)N2CCN(C(=O)c3ccco3)CC2)C1 (stereo not drawn)	52*	0.4	0.5	·	55*
O=C(O)CCC1COc2ccccc2O1 (stereo not drawn)	3	1	1	1.1	-2
CCOC(=O)N1CCN(CC(=O)Nc2c(C(=O)OC)[nH]c3cc(C)ccc23)CC1	6	1	0.9	1.2	2
Cc1cc(C)c2oc(-c3ccc(C)c(NC(=S)NC(=O)/C=C/c4ccco4)c3)nc2c1	45	0	0.5	-0.22	97*
CCCn1c(N)c(C(=O)CSc2nc3ccccc3n2CCC#N)c(=O)n(C)c1=O	2	1	1	0.37	-2
CC(=O)Nc1ccccc1NC(=O)CN(C)S(=O)(=O)c1ccc(C)cc1	-16	0.2	1.2	-0.37	80*
Cn1nnc2c(sc3nc(N4CCOCC4)c4c(c32)CCCC4)c1=O	24	1	0.8	0.19	2
CC1CN(c2nc3ccccn3c(=O)c2/C=C(\C#N)S(=O)(=O)c2ccccc2)CC(C)O1 (stereo not drawn)	84*	0.2	0.2	-2.5	85*
Cc1c(Br)cc(C(=O)N2CCCC2)c(C)c1C	-91	0.1	1.9	0	92*
Cc1ccc2c(c1)c1c(n2CC(O)Cn2c(C)nc3ccccc32)CCCC1 (stereo not drawn)	77*	0.9	0.2	·	14
CCC(c1nnnn1Cc1ccco1)N(CCN1CCOCC1)Cc1cc2cc(C)ccc2[nH]c1=O (stereo not drawn)	15	0.8	0.8	1	20
Cc1cc(NC(=O)c2c(-c3ccccc3Cl)noc2C)no1	31	0.8	0.7	0.74	15
CSc1nc(C)cc(OCNC(=O)c2cccs2)n1	9	0.7	0.9	1.3	27
O=C(Nc1cccc(O)c1)c1ccc(Br)cc1	29	0.5	0.7	0.94	52*
CCOC(=O)c1sc(NC(=O)CSc2nccc(C)n2)c(C#N)c1C	24	0.9	0.8	-0.65	10
S=c1[nH]ncn1/N=C/c1cccc(Oc2ccccc2)c1	50	0.4	0.5	1.8	61*
Cc1ccc(Cl)cc1N1CCN(S(=O)(=O)c2c(C)[nH]c(=O)[nH]c2=O)CC1	26	0.8	0.7	0.25	24
O=c1cc(-c2ccccc2)[nH]c2[nH]n(-c3ccccc3)c(=O)c12	56*	1	0.4	-3.8*	0
COC(=O)c1cc(NC(=O)C2CC2)cc(C(=O)OC)c1	22	0.9	0.8	-0.65	12
CS(=O)(=O)N(CC(=O)Nc1cccc(F)c1)Cc1ccccc1	82*	0.1	0.2	-0.49	91*
SMILES	CYP2C9 inhib	CYP2C19 act	CYP2C9 activ	PTK2B oligo ant	CYP2C19 inhib
COc1cc(-c2nnc(CSc3nc4ccccc4s3)o2)cc(OC)c1OC	65*	0.5	0.3	·	53*
C=CCNC(=O)CN(c1ccc(OC)cc1OC)S(C)(=O)=O	-5	0.8	1	-0.21	17
Cc1ccc(-c2ncccc2OC(=O)C23CC4CC(CC(C4)C2)C3)cc1	-9	1.1	1.1	-0.43	-6
COc1ccc(S(=O)(=O)N2CCOCC2)cc1C(=O)Nc1cc(C)on1	-31	1.1	1.3	0.09	-11
CCCCN=C(Nc1ccc(Cl)cc1)c1cccnc1	20	0.3	0.8	-0.37	67*
Cc1c(C(=O)OCC(=O)N2c3ccccc3CC2C)oc2ccccc12 (stereo not drawn)	·	·	·	-0.39	·
CC1CC(C)CN(C(=O)CCCn2c(=S)[nH]c3ccccc3c2=O)C1 (stereo not drawn)	39	0.1	0.6	-1.6	85*
COc1ccc2cc(CCNC(=O)c3ccc4c(c3)OCO4)c(=O)[nH]c2c1	82*	0.6	0.2	·	37
C/C(=N\NC(=O)c1nn(C)cc1Br)c1cccc(NC(=O)C2CCCC2)c1	-62	0.7	1.6	-0.21	28
FC(F)(F)c1nc2ccccc2nc1N/N=C/c1c(Cl)cccc1Cl	22	0.6	0.8	-0.25	44
N#Cc1ccc(Cn2c(=O)c(C#N)c3n(c2=O)CCC3)cc1	-19	0.1	1.2	0.74	89*
Cc1nnc(SCc2nc3ccccc3s2)n1-c1ccccc1	·	·	·	0.1	·
COCCNC(=O)C(OC(=O)CC1Sc2ccccc2NC1=O)c1ccncc1 (stereo not drawn)	87*	0.2	0.1	-0.5	83*
COc1ccc(OCc2nn3c(-c4cccc(OC)c4)nnc3s2)cc1	34	0.5	0.7	-1.2	51*
CCN(C(=O)c1ccccc1Cl)c1ccccc1	4	0.4	1	1.4	62*
CCOC(=O)c1c(NC(C)=O)sc2c1C1CCN2CC1	·	·	·	0.77	·
Cc1cc(C)cc(-n2nnnc2SCC(=O)Nc2nc(-c3ccc(F)cc3)cs2)c1	-124	0.8	2.2*	-0.01	23
O=S1(=O)C=C(SCc2cccc(Cl)c2)Nc2ccccc21	74*	0.1	0.3	0.19	86*
O=C(Cc1ccc(-c2ccccc2)cc1)N1CCOCC1	65*	0.3	0.3	-0.1	74*
COC(=O)C1=C(N)Oc2cc(C)n(C)c(=O)c2C1c1ccc(Cl)c(Cl)c1 (stereo not drawn)	32	1.1	0.7	-2	-8
COc1ccc(/C=C2\CCc3ccccc3C2=O)cc1Cn1cccn1	49	0.2	0.5	-2.5	78*
COc1ccc2c(c1OC)C(=O)OC2Nc1nc(-c2cc3ccccc3oc2=O)cs1 (stereo not drawn)	·	·	·	0.94	·
Cc1cccc(N(C(=O)Cn2nnc3ccccc32)C(C(=O)NCc2ccco2)c2ccncc2)c1 (stereo not drawn)	23	0.8	0.8	-0.56	20
CCOC(=O)C1C(=O)C=C(c2ccc(C)cc2)CC1c1ccco1 (stereo not drawn)	80*	0.5	0.2	-0.83	54*
COc1ccc(/C=C/C(=O)C2C(=O)C=C(C)OC2=O)cc1O (stereo not drawn)	·	·	·	-0.22	·
Cc1nc2ccccc2cc1C(=O)N/N=C/c1ccco1	·	·	·	0.71	·
CN1C(=O)CC(C(=O)O)SC1=Nc1cccc(C(F)(F)F)c1 (stereo not drawn)	·	·	·	0.52	·
CCOC(=O)c1c(C)[nH]c(C(=O)CSc2nnc(-c3ccncc3)n2CC)c1C	84*	0.1	0.2	1.1	94*
N#CCN1CCN(CC(=O)Nc2cccc3ccccc23)CC1	-5	1	1	0.44	-1
